TbREL1 primary: TbREL1 inhibition, primary screen; P86926; TbREL1 RNA ligation, FRET fluorescence; inhibition, % at 9.66 µM; hit rate 0.49% among 89,000; AID 1117264;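 active = inhibition above the mean inhibition across all screened compounds plus 3 SD, cut at about 11% in these data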
Target sequence (P86926 whole entry, looked up): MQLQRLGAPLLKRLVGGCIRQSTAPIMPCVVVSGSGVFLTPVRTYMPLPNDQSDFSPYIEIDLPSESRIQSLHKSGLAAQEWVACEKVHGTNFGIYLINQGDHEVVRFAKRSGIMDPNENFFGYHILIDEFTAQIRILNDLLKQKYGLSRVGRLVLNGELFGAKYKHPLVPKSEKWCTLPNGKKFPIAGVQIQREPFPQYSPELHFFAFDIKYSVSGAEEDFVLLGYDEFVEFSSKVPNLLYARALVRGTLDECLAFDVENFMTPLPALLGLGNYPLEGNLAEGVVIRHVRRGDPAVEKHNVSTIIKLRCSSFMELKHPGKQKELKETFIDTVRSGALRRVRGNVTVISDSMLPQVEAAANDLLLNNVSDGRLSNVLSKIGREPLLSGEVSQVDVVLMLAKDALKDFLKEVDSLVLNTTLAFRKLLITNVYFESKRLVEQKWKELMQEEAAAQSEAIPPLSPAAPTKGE
TbREL1 conf: TbREL1 inhibition, confirmation; shares compounds with TbREL1 primary; TbREL1 RNA ligation, FRET fluorescence; inhibition, % at 9.66 µM; hit rate 37% among 390; AID 1117282;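 active = mean inhibition across replicates above a set limit taken from the earlier primary screen, cut at about 11% in these data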
A number is an active result. The entries come from a sample that favours hits as a whole.

Screening CCOC(=O)C(C)n1cnc2c(oc3ccccc32)c1=O (configuration not stated) returned TbREL1 primary 16.5.
For CCC[C@H]1[C@@H](NC(=O)C#Cc2ccccc2)CC[C@@]23CCCN2C(=O)CCC[C@@H]13 the results were TbREL1 primary inactive.
Screening CCN1CCN(CCOCCOc2ccccc2)CC1 returned TbREL1 primary inactive.
CS(=O)(=O)N1CCN(S(=O)(=O)c2ccccc2[N+](=O)[O-])CC1 was read as TbREL1 primary inactive.
`Oc1ccc(-c2cn3c(n2)SCC3)cc1O` gave TbREL1 primary 17 and TbREL1 conf 41.
COc1ccc(-c2ccc(C(=O)Nc3cccc(NS(C)(=O)=O)c3)c3occc23)c(C)c1 was read as TbREL1 primary inactive.
`C[C@H]1C2CC(OC(=O)Nc3ccc(C#N)cc3)C(C2)[C@H]2CCCCN21` (some centres not stated) gave TbREL1 primary inactive.
O=C(O)c1cc(N/N=C/c2ccc(-c3ccc(F)cc3)o2)ccc1Cl was read as TbREL1 primary inactive.
Screening COC(=O)C1=C(C)N(Cc2cccc(C(F)(F)F)c2)C(=NCc2cc(OC)c(OC)c(OC)c2)NC1CCc1ccccc1 (configuration not stated) returned TbREL1 primary 12 and TbREL1 conf 20.
`CC1=CC(=O)C(C2CCCCC2)=C/C1=N\OS(=O)(=O)c1ccccc1` gave TbREL1 primary inactive.
Nc1cc2c([N+](=O)[O-])cccc2o1 was read as TbREL1 primary inactive.
For COP(N)(=O)C(CC(C)C)NC(=O)OCc1ccccc1 (configuration not stated) the results were TbREL1 primary inactive.
COc1ccccc1-c1c(C)nn2c(N3CCC(C)CC3)cc(C)nc12 was read as TbREL1 primary inactive.
`COC(=O)C1=C(C)N(Cc2ccccc2)C(=NCCc2c[nH]c3ccccc23)N[C@H]1c1cccc(F)c1` gave TbREL1 primary inactive.
`O=C(Cc1ccccc1Cl)NCCN1C(=O)C2C3C=CC(C3)C2C1=O` (configuration not stated) gave TbREL1 primary inactive.
Cc1nc(N2CCCCC2C)c2nnn(Cc3ccccc3)c2n1 (configuration not stated) was read as TbREL1 primary inactive.
O=[N+]([O-])c1ccccc1S(=O)(=O)N1CCN(C2CCCC2)CC1 was read as TbREL1 primary 11 and TbREL1 conf inactive.
Screening CCCC1CCC2(CC1)CCC2OC(=S)Nc1ccccc1Cl (configuration not stated) returned TbREL1 primary inactive.
Screening O=C(Nc1ccc(OC(F)(F)F)cc1)Nc1nc2ncccn2c1-c1ccc(C(F)(F)F)cc1 returned TbREL1 primary inactive.
For COc1cccc(N2CCN(CC(=O)NCc3c(F)cccc3F)CC2)c1 the results were TbREL1 primary inactive.
For CCOc1ccc(S(=O)(=O)N(C)c2ccc(OCC(=O)Nc3ccc4[nH]c(=O)[nH]c4c3)cc2)cc1 the results were TbREL1 primary 11 and TbREL1 conf inactive.
For C=CCN1C(=O)[C@@H](CC(=O)N2CCCC2)[C@]2(C(=O)OC)CCCCC=C12 the results were TbREL1 primary inactive.
O=S(=O)(c1cccs1)N1CCN(c2ccc(F)cc2)CC1 was read as TbREL1 primary inactive.
`COc1ccc(C(=O)N2CCn3c2nc2ccccc23)cc1` gave TbREL1 primary inactive.
`CCC(C)NC(=O)CNS(=O)(=O)c1ccc(C)cc1` (configuration not stated) gave TbREL1 primary inactive.
Screening COc1cccc(CN(C)C(=O)[C@@H](Cc2ccccc2)NC(=O)[C@H]2O[C@@H](n3ccc(=O)[nH]c3=O)[C@H](O)[C@@H]2O)c1 returned TbREL1 primary inactive.
`CN1C2=N[C@H](c3cccc(C(F)(F)F)c3)CC(=O)N2/C(=C\c2ccccc2)[C@H]1c1ccccc1` gave TbREL1 primary inactive.
Screening Cc1ccc(CNC(=O)O[C@H]2CC[C@@]34CCCN3C(=O)CCC[C@H]4[C@H]2C)cc1 returned TbREL1 primary inactive.
For CNC(=O)[C@@H]1CC=C[C@@H]2CCN(c3ccccc3)C(=O)[C@@H]21 the results were TbREL1 primary inactive.
For COCCOC(=O)N(C)C[C@@H]1OCCCC[C@H](C)Oc2ccc(NC(=O)Nc3ccccc3)cc2C(=O)N([C@@H](C)CO)C[C@H]1C the results were TbREL1 primary inactive.
CCOC(=O)c1c(C)n(C)c2cc([N+](=O)[O-])c(O)c([N+](=O)[O-])c12 was read as TbREL1 primary 11 and TbREL1 conf inactive.
Screening CCCCN1CCS(=O)(=O)N(Cc2cn(Cc3ccc(C)cc3)nn2)C(C(=O)OC)C1 (configuration not stated) returned TbREL1 primary inactive.
Screening CN(C)C(=O)COc1ccc(C(=O)/C=C/c2cccnc2)cc1 returned TbREL1 primary inactive.
Screening O=c1c2cc3cc4c(cc3nc2ncn1Cc1cccnc1)OCO4 returned TbREL1 primary inactive.
Screening Cn1cccc1C=NNC(=O)c1cc(-c2ccc(Cl)cc2)n[nH]1 returned TbREL1 primary inactive.
`O=C1CCCN1CCCNc1nc(NCc2cccs2)nc2ccsc12` gave TbREL1 primary inactive.
`Cc1nn(C(=O)Cn2cc([N+](=O)[O-])cn2)c(C)c1Cl` gave TbREL1 primary 11 and TbREL1 conf inactive.
Screening COC(=O)c1ccc(NC(=O)COc2ccc(N(C)S(=O)(=O)c3ccc(C)cc3)cc2)cc1 returned TbREL1 primary inactive.
`CC1(C)CC(=O)N(CC(=O)N2CCN(c3cccc(C(F)(F)F)c3)CC2)c2ccccc2S1(=O)=O` gave TbREL1 primary inactive.
`COC(=O)c1cccc(-c2ccc(C(c3c(C)[nH][nH]c3=O)c3c(C)[nH][nH]c3=O)o2)c1` gave TbREL1 primary 14.5 and TbREL1 conf inactive.
`O=C1CCC2(CCC(c3ccccc3)CC2)N1CC[C@@H](O)c1ccccc1` (some centres not stated) gave TbREL1 primary inactive.
For O=C(CNc1ccc2ccccc2c1)N/N=C/c1ccccn1 the results were TbREL1 primary inactive.
For COc1cc2c(cc1OC)C(c1ccc(-c3ccc(Cl)cc3Cl)o1)=NCC2 the results were TbREL1 primary inactive.
Screening CN1CCN(CCOc2ccc(Cl)c(Cl)c2)CC1 returned TbREL1 primary inactive.
For CSc1ccccc1NC(=O)CN(C)Cc1ccc(Br)cc1 the results were TbREL1 primary inactive.
CC1(C)Cc2c(c(-c3ccco3)[nH]c(=O)c2C#N)CS1 was read as TbREL1 primary 15.0 and TbREL1 conf inactive.
CC(=O)N(C)c1ccc(NC(=O)/C=C/c2ccccc2Cl)cc1 was read as TbREL1 primary inactive.
CCn1c(Cc2cccs2)nnc1SCC(=O)Nc1cccc2ccccc12 was read as TbREL1 primary inactive.
Screening C[C@@H]1CN([C@@H](C)CO)C(=O)c2cccc(NC(=O)Nc3cccc4ccccc34)c2O[C@H]1CN(C)S(=O)(=O)c1ccc2c(c1)OCCO2 returned TbREL1 primary inactive.
For CC(=O)N1CCN(c2nc(-c3ccco3)c3c(c2C#N)CC(C)(C)SC3)CC1 the results were TbREL1 primary inactive.
For COC(=O)C1=C(C)N(Cc2ccccc2)C(=NCc2ccccc2)N[C@H]1c1cccc(F)c1 the results were TbREL1 primary 14.0 and TbREL1 conf 14.6.
For CCCOC(=O)c1ccc(O)c(OC)c1 the results were TbREL1 primary inactive.
Screening O=S1(=O)CC2c3ccccc3CCN2CN1CCc1ccccc1 (configuration not stated) returned TbREL1 primary inactive.
Screening Oc1ccc(CNc2ccccc2F)c2cccnc12 returned TbREL1 primary inactive.
